Assay results as given in PubChem BioAssay (NCATS).
Records with an inconclusive call do not appear. Where a call stands in place of a potency, no number is given. Active and inactive are the calls of the source. The call rests on the fitted dose curve; in most records, active means well fitted curve in the direction sought with a large enough effect; inconclusive means small, poorly fitted or top-dose-only effect, or another doubt; inactive means no such curve, though single readings can be large; an effect the other way counts as inactive or inconclusive.

How the values were obtained:
[1] = MultiTox-Fluor Cytotoxicity Assay - LYMP1-001 - Dead Cells (AID 946)
Procedure, shortened: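 In this qHTS, 15 uM tetraoctylammonium bromide defined 100% and DMSO defined basal activity. Lymphoblastoid cells (LYMP1-001, 2500 per well) received compound for 16 hr at 37 C before a fluorogenic dead-cell substrate readout at 485/520 nm.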

[2] = MultiTox-Fluor Cytotoxicity Assay - LYMP1-002 - Live Cells (AID 955);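 further: cells exposed to compound for 16 hours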
Procedure, shortened: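 Read-out is live-cell protease activity (cell-permeant GF-AFC substrate, fluorescence Ex/Em=405/510), where a decrease indicates acute toxicity. Human lymphoblastoid cells were treated 16 hours at 37 C in a concentration series, and AC50 values came from standard Hill modelling.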

[3] = MultiTox-Fluor Cytotoxicity Assay - LYMP1-002 - Dead Cells (AID 960);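 further: cells exposed to compound for 16 h at 37 °C; nearly all actives have a fitted effect of over 60% in size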
Procedure, shortened: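 LYMP1-002 cells 2500/well; 5 hr 37 C pre-incubation; compound 16 hr 37 C; MultiTox-Fluor reagent 60 min RT; dead-cell fluor Ex/Em 485/520. Norm. to DMSO (0%) vs 15 uM tetraoctylammonium bromide (100%); Hill AC50.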

[4] = MultiTox-Fluor Cytotoxicity Assay - LYMP1-003 - Live Cells (AID 962);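 further: cells exposed to compound for 16 hours at 37 °C; cytotoxic hits lower the live-cell protease signal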
Procedure, shortened: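 qHTS, 1536-well; 2500 cells/well LYMP1-003; 5 hr 37 C settle; cpd 16 hr 37 C; MultiTox-Fluor reagent 60 min RT; live-cell protease fluor. 405/510; Hill-fit AC50; tetraoctylammonium bromide pos. ctrl.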

[5] = Cell Viability - LYMP1-003 - Assay at 24 hr (AID 963)
Procedure, shortened: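 Cells seeded at 2500/well, 5 hr at 37 C; compounds added; 24 hr at 37 C; CellTiter-Glo added, 30 min room temperature; luminescence read. Decrease in ATP taken as cytotoxicity, AC50 from Hill modelling.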

[6] = Cell Viability - LYMP1-003 - Assay at 40 hr (AID 964); further: series mostly up to about 92 µM; nearly all actives have a fitted effect of over 60% in size
Procedure, shortened: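 Cells were seeded at 2500 per well and incubated 5 hr at 37 C. Compounds were added across a concentration series and left 40 hr at 37 C. CellTiter-Glo was added for 30 min at room temperature before luminescence reading.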

[7] = Cell Viability - LYMP2-004 (AID 966); further: nearly all actives have a fitted effect of over 65% in size; further: potency means the concentration at half of the fitted maximal effect
Procedure, shortened: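 Cells seeded 2500/well, rested 5 hr at 37 C, dosed across a concentration series, incubated 24 hr at 37 C, then CellTiter-Glo added for 30 min at room temperature and luminescence read. Hill fitting gave AC50.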

[8] = Cell Viability - LYMP2-005 (AID 967); further: series mostly up to about 92 µM
Procedure, shortened: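 Luciferase-based ATP quantitation served as the viability measure in human lymphoblastoid LYMP2-005 cells exposed to test compounds for 24 h at 37 C in complete culture medium. Potency (AC50) was obtained by fitting concentration-response curves with the Hill equation.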

[9] = Cell Viability - LYMP2-009 (AID 968); further: nearly all actives have a fitted effect of over 55% in size; further: potency means the concentration at half of the fitted maximal effect
[10] = Cell Viability - LYMP2-011 (AID 969); further: nearly all actives have a fitted effect of over 60% in size
Procedure, shortened: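 2500 cells/well, 5 hr 37 C; compound added, 24 hr 37 C; CellTiter-Glo 30 min RT; luminescence. qHTS concentration-response, Hill-equation AC50. Tetraoctylammonium bromide positive control.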

[11] = Cell Viability - LYMP2-015 (AID 971); further: nearly all actives have a fitted effect of over 55% in size
Procedure, shortened: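 Luminescent ATP read-out (CellTiter-Glo) served as the viability measure after lymphoblastoid cells were exposed to compounds for 24 hours at 37 C. Concentration-response data were fitted with the Hill equation to give AC50.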

[12] = Cell Viability - LYMP2-017 (AID 972); further: series mostly up to about 92 µM; nearly all actives have a fitted effect of over 55% in size
Procedure, shortened: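 2500 cells/well, 5 h 37 C; cpd 24 h 37 C in complete medium; CellTiter-Glo, 30 min RT; luminescence (ATP). AC50 via Hill fit, qHTS.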

[13] = Cell Viability - LYMP2-019 (AID 973); further: nearly all actives have a fitted effect of over 55% in size; further: potency means the concentration at half of the fitted maximal effect
Procedure, shortened: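 Luminescent ATP read-out (CellTiter-Glo, 30 min room temperature) served as the viability measure after 24 hr treatment of lymphoblastoid cells at 37 C. Concentration-response data were fitted to the Hill equation for AC50.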

[14] = Cell Viability - LYMP2-021 (AID 974); further: potency means the concentration at half of the fitted maximal effect
Procedure, shortened: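 Plate 2500 lymphoblastoid cells per well and incubate 5 hr at 37 C. Add compounds over a concentration range and incubate 24 hr at 37 C. Add CellTiter-Glo, wait 30 min at room temperature, read luminescence.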

[15] = Cell Viability - LYMP2-023 (AID 975)
Procedure, shortened: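 2500 cells/well, 5 hr 37 C; cpd 24 hr 37 C; CellTiter-Glo, 30 min RT; luminescence. qHTS conc-response, Hill fit -> AC50. Pos ctrl tetraoctylammonium bromide.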

[16] = Cell Viability - LYMP1-002 - Assay at 16 hr (AID 948)
Procedure, shortened: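 In this qHTS, lymphoblastoid LYMP1-002 cells (human) receive compounds for 16 hr at 37 C. Viability is taken from CellTiter-Glo ATP luminescence, and AC50 derives from standard Hill fits.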

[17] = MultiTox-Fluor Cytotoxicity Assay - LYMP1-003 - Dead Cells (AID 961);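 further: cells exposed to compound for 16 h at 37 °C; nearly all actives have a fitted effect of over 70% in size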
Procedure, shortened: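 Acute toxicity is scored as increased dead-cell protease activity in human lymphoblastoid LYMP1-003 cells after 16 h compound exposure in complete culture medium. Activity is normalized to DMSO basal and 15 uM tetraoctylammonium bromide as full response.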

[18] = Cell Viability - LYMP2-003 (AID 965);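 further: cells exposed to compounds for 24 h before reading; nearly all actives have a fitted effect of over 50% in size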; further: potency means the concentration at half of the fitted maximal effect
Procedure, shortened: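 qHTS, human lymphoblastoid line, 2500 cells/well, complete medium. 24 h drug, 37 C. ATP-based luminescent readout; Hill-fit AC50.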

[19] = Cell Viability - LYMP2-013 (AID 970); further: nearly all actives have a fitted effect of over 55% in size; further: potency means the concentration at half of the fitted maximal effect
Procedure, shortened: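 qHTS; 2500 lymphoblastoid cells/well; 5 hr 37 C settle; cpd 24 hr 37 C; CellTiter-Glo, 30 min RT; luminescence. AC50 = Hill fit.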

[20] = MultiTox-Fluor Cytotoxicity Assay - LYMP1-001 - Live Cells (AID 947)

SMILES	outcome [1]	outcome [2]	outcome [3]	Potency [4]	Potency [5]	Potency [6]	Potency [7]	outcome [8]	Potency [9]	Potency [10]	Potency [11]	Potency [12]	Potency [13]	Potency [14]	Potency [15]	outcome [16]	Potency [17]	Potency [18]	Potency [19]	outcome [20]
NC(=O)/N=N/C(N)=O	inactive	inactive	inactive	inactive	inactive	inactive	inactive	inactive	inactive	inactive	inactive	inactive	inactive	inactive	inactive	–	–	–	–	–
C=CCOC(=O)CCCCCCCC	inactive	inactive	inactive	inactive	inactive	inactive	inactive	inactive	inactive	inactive	–	inactive	inactive	inactive	inactive	inactive	inactive	–	–	–
CSc1ccc(C=O)cc1	inactive	inactive	inactive	inactive	inactive	inactive	inactive	inactive	inactive	inactive	inactive	inactive	inactive	inactive	inactive	–	inactive	inactive	inactive	–
O=Cc1cccc(Br)c1	inactive	inactive	inactive	–	inactive	inactive	inactive	–	inactive	inactive	inactive	inactive	–	inactive	inactive	inactive	–	inactive	inactive	–
C=C(C)C(=O)OCCCCCCCCCC	inactive	inactive	inactive	–	inactive	inactive	inactive	inactive	inactive	inactive	inactive	inactive	inactive	inactive	inactive	inactive	inactive	inactive	inactive	–
CC(C)Nc1ccccc1	inactive	–	inactive	–	inactive	inactive	inactive	inactive	inactive	inactive	inactive	inactive	inactive	inactive	inactive	–	inactive	inactive	–	–
O=C(O)c1ccc(Cl)c(Cl)c1	inactive	inactive	inactive	inactive	inactive	inactive	–	inactive	inactive	inactive	inactive	inactive	inactive	inactive	inactive	inactive	inactive	–	inactive	–
Cc1ccccc1C#N	inactive	inactive	inactive	inactive	inactive	inactive	inactive	inactive	–	inactive	inactive	inactive	inactive	inactive	inactive	inactive	–	inactive	inactive	–
C=C(C)C(=O)OCC(C)O (configuration not stated)	inactive	–	inactive	inactive	inactive	inactive	inactive	inactive	inactive	inactive	inactive	inactive	inactive	inactive	inactive	inactive	–	–	inactive	–
Nc1nc(CC(=O)O)cs1	inactive	inactive	inactive	inactive	inactive	inactive	inactive	inactive	inactive	inactive	inactive	inactive	inactive	inactive	inactive	inactive	–	inactive	inactive	–
O=C(O)c1cccc(Cl)c1Cl	inactive	inactive	inactive	inactive	inactive	inactive	inactive	inactive	inactive	inactive	inactive	inactive	inactive	inactive	inactive	–	inactive	inactive	inactive	–
COc1ccc(N=[N+]([O-])c2ccc(OC)cc2)cc1	inactive	inactive	–	inactive	inactive	inactive	inactive	inactive	inactive	inactive	inactive	inactive	inactive	inactive	inactive	inactive	inactive	inactive	inactive	–
O=C(O)c1cc(Cl)cc(Cl)c1	inactive	inactive	inactive	inactive	inactive	inactive	inactive	–	inactive	inactive	–	inactive	inactive	inactive	inactive	inactive	inactive	inactive	inactive	–
O=C(O)c1ccccc1Cl	inactive	inactive	inactive	–	inactive	inactive	inactive	inactive	inactive	inactive	inactive	inactive	inactive	inactive	inactive	inactive	inactive	inactive	inactive	–
CCCCCCCCC	inactive	–	inactive	inactive	inactive	inactive	inactive	inactive	inactive	inactive	inactive	inactive	–	inactive	inactive	–	inactive	inactive	inactive	–
C=CCCCCCC	inactive	inactive	inactive	inactive	inactive	inactive	inactive	inactive	inactive	inactive	inactive	inactive	inactive	inactive	inactive	inactive	inactive	–	inactive	–
CCOC(C)(C)C	inactive	inactive	inactive	inactive	inactive	inactive	inactive	inactive	inactive	inactive	–	inactive	inactive	inactive	inactive	inactive	–	inactive	inactive	–
CC(C)N=C=NC(C)C	inactive	inactive	–	inactive	inactive	inactive	inactive	inactive	inactive	inactive	inactive	inactive	inactive	–	inactive	inactive	inactive	inactive	inactive	–

SMILES	outcome [1]	outcome [2]	outcome [3]	Potency [4]	Potency [5]	Potency [6]	Potency [7]	outcome [8]	Potency [9]	Potency [10]	Potency [11]	Potency [12]	Potency [13]	Potency [14]	Potency [15]	outcome [16]	Potency [17]	Potency [18]	Potency [19]	outcome [20]
Cc1ccccc1C=O	inactive	–	inactive	inactive	inactive	inactive	inactive	–	inactive	inactive	inactive	inactive	inactive	inactive	inactive	inactive	inactive	–	inactive	–
CC(=O)Nc1ccc(C)cc1	inactive	inactive	inactive	–	inactive	inactive	inactive	–	inactive	inactive	–	inactive	inactive	inactive	inactive	inactive	–	–	inactive	–
CCc1ccccc1O	inactive	inactive	–	inactive	inactive	inactive	inactive	inactive	–	inactive	inactive	inactive	inactive	inactive	inactive	inactive	–	inactive	inactive	–
CCCOCC(C)OCC(C)O (configuration not stated)	inactive	inactive	–	inactive	inactive	inactive	inactive	inactive	–	inactive	inactive	inactive	–	inactive	inactive	inactive	inactive	inactive	inactive	–
CCC(C)(C)C(=O)O	inactive	inactive	inactive	inactive	inactive	inactive	inactive	inactive	–	inactive	inactive	inactive	inactive	–	inactive	inactive	–	–	inactive	–
COC(=O)CC#N	inactive	–	inactive	inactive	inactive	inactive	–	inactive	inactive	inactive	inactive	inactive	inactive	inactive	inactive	inactive	inactive	inactive	inactive	–
C=CCCCC	–	inactive	inactive	inactive	inactive	inactive	inactive	inactive	inactive	inactive	inactive	inactive	inactive	inactive	inactive	inactive	inactive	inactive	inactive	inactive
Nc1cc(Cl)c([N+](=O)[O-])cc1O	inactive	inactive	inactive	inactive	inactive	inactive	inactive	inactive	–	inactive	–	inactive	inactive	inactive	inactive	inactive	inactive	–	–	–
CC(=O)Nc1cccc(N)c1	inactive	–	inactive	inactive	inactive	inactive	inactive	inactive	inactive	inactive	inactive	inactive	inactive	inactive	inactive	–	inactive	inactive	–	–
O=C(O)/C=C/C(=O)O	inactive	inactive	–	inactive	inactive	inactive	inactive	inactive	inactive	inactive	–	inactive	inactive	inactive	inactive	–	–	inactive	inactive	–
COc1ccccc1[N+](=O)[O-]	inactive	inactive	inactive	–	inactive	inactive	inactive	inactive	–	inactive	inactive	inactive	inactive	inactive	inactive	inactive	inactive	inactive	inactive	–
CCCCCCCCCCCCOCC1CO1 (configuration not stated)	inactive	inactive	inactive	inactive	inactive	inactive	inactive	inactive	inactive	inactive	inactive	inactive	–	inactive	inactive	inactive	inactive	–	inactive	–
OC/C(Br)=C(\Br)CO	–	inactive	inactive	inactive	inactive	inactive	inactive	inactive	inactive	inactive	inactive	inactive	inactive	inactive	inactive	inactive	inactive	inactive	inactive	inactive
CNC(=O)c1ccccc1	–	inactive	inactive	inactive	inactive	inactive	inactive	inactive	inactive	inactive	inactive	inactive	inactive	inactive	inactive	inactive	inactive	inactive	inactive	inactive
Cc1cc([N+](=O)[O-])ccc1N	inactive	inactive	–	inactive	inactive	inactive	inactive	inactive	inactive	inactive	inactive	inactive	inactive	inactive	inactive	inactive	inactive	inactive	inactive	–
Cc1ccc(C)c(N)c1	inactive	inactive	inactive	–	inactive	inactive	inactive	inactive	inactive	inactive	inactive	inactive	inactive	inactive	inactive	–	inactive	inactive	inactive	–
O=Nc1ccc(NO)cc1	inactive	inactive	inactive	–	inactive	inactive	50.1 µM (active)	–	50.1 µM (active)	–	–	–	50.1 µM (active)	50.1 µM (active)	inactive	inactive	inactive	50.1 µM (active)	50.1 µM (active)	–
Nc1cccc(O)c1	–	inactive	inactive	inactive	inactive	inactive	inactive	inactive	inactive	inactive	inactive	inactive	inactive	inactive	inactive	inactive	inactive	inactive	–	inactive
